Hits are enriched below; roughly 5.3% of the tested compounds scored in any of these assays.
Tau fluor cs: counter-screen for tau fibril formation inhibitors; tau K18 P301L Alexa594 fluorescence, heparin fibrillization; actives 0.93% (n = 280,000); AID 1463; Potency, µM (doses to about 57.7 µM), for inactives: top-dose activity change, negative = decrease; further: potency means the concentration at half of the fitted maximal effect; nearly all actives have a fitted effect of over 55% in size
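Human K18 P301L tau (15 uM unlabeled plus 0.24 uM Alexa 594-labeled, final) in 100 mM sodium acetate pH 7 was mixed with compound and 20 uM heparin and incubated 6 hr at 37 C.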
Sfp PPTase inh: Sfp phosphopantetheinyl transferase inhibition; Q9F4F7; Biochemical Sfp PPTase activity, qHTS; Potency, µM, for the others: largest response in the series, negative = inhibition, actives largely listed as inhibitors; actives 3.5% (n = 310,000); AID 1490;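 further: the enzyme is Sfp with the accession as filed and its product quenches rhodamine fluorescence; potency means the concentration at half of the fitted maximal effect; 0% = enzyme reaction without inhibitor and -100% = no enzyme wells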
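With Hepes-Na pH 7.6 buffer containing 10 mM MgCl2, Sfp (15 nM) modified BHQ-2-YbbR (12.5 uM) using rhodamine-CoA (5 uM). Two reads 30 minutes apart at 525/598 nm yielded each well's rate.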
FBPA coupling cs: inhibits coupling enzyme system, counter-screen for aldolase hits | coupling enzyme system counterscreen, AmpLite Red fluorescence | activity change, negative = inhibition, % at 58.2 µM, hits read low | actives 0.67% (n = 290,000) | AID 2472; in the data active means activity change below about -30%
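Counterscreen lacking aldolase: glyceraldehyde-3-phosphate coupling-enzyme reagent preincubated 10 min at RT with compound (at 57.5 uM final), then substrate/coupling system with AmpLite Red added; fluorescence read at 525/598 nm after 20 min RT.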
Tau fibril FP: inhibitors of human tau fibril formation. P10636. AID 1468. actives 0.39% (n = 280,000). Potency, µM (top dose mostly 57.7 µM), inactives show at the top dose activity, negative = inhibition, most hits filed as inhibitors. K18 P301L tau heparin fibrillization, Alexa594 FP, 6 h; further: potency means the concentration at half of the fitted maximal effect; nearly all actives have a fitted effect of over 55% in size
Target sequence (P10636 561-689 P618L limits assumed): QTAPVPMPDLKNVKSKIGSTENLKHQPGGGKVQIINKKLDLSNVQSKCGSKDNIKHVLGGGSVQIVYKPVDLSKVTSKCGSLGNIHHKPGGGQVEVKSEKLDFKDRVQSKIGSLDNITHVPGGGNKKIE
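Compound effects on tau fibrillization are measured by Alexa 594 fluorescence polarization (ex 555, em 632 nm). K18 P301L tau is used at 15 uM with 0.24 uM labeled tracer, and 20 uM heparin induces aggregation over 6 hr at 37 C.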
JMJD2E inh: JMJD2E (human) inhibition; B2RXH2; JMJD2E catalytic domain, FDH-coupled NADH fluorescence (FDH is formaldehyde dehydrogenase); Potency, µM (series often up to 57.1 µM), for inactives: at the top dose activity change, negative = inhibition, actives largely listed as inhibitors; actives 1.6% (n = 230,000); AID 2147; active means well fitted inhibition curve with a large enough effect, not every such curve was filed as active; inconclusive means small, poorly fitted or top-dose-only effect, or another doubt; inactive means no such curve, though single readings can be large or run the other way;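 further: potency means the concentration at half of the fitted maximal effect; 0% = wells with enzyme and -100% = buffer wells without enzyme; nearly all actives have a fitted effect of over 50% in size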
Target sequence (B2RXH2 1-337 limits assumed): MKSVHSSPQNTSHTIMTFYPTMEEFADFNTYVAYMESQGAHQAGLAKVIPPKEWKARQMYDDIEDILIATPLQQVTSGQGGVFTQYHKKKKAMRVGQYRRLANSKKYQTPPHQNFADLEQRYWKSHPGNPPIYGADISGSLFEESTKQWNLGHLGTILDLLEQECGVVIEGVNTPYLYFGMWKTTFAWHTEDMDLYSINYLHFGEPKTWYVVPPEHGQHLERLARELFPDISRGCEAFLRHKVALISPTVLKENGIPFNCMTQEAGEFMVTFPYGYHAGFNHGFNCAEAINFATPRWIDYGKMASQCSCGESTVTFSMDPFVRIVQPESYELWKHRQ
Tau fibril ThT: inhibitors of human tau fibril formation, thioflavin T binding; P10636; recombinant tau K18 P301L (four-repeat tau fragment), heparin-induced fibrillization, ThT fluorescence; Potency, µM (top dose mostly 57.4 µM), without a hit: top-dose activity, negative = inhibition, actives largely listed as inhibitors; actives 2.1% (n = 270,000); further: potency means the concentration at half of the fitted maximal effect; nearly all actives have a fitted effect of over 55% in size
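Heparin-induced fibrillization of the P301L-mutant K18 repeat-domain fragment of human tau was followed by ThT binding in quantitative high-throughput format.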
An asterisk follows results filed as active; u = inconclusive; x = no result shown; [ ] = remark or other dose. Unless noted, the call rests on the fitted dose curve; in most records, active means well fitted curve in the direction sought with a large enough effect; inconclusive means small, poorly fitted or top-dose-only effect, or another doubt; inactive means no such curve, though single readings can be large; an effect the other way counts as inactive or inconclusive. Unless noted, on the % scale 0 is the no-effect control and ±100 the full control effect.

SMILES | Tau fluor cs | Sfp PPTase inh | FBPA coupling cs | Tau fibril FP | JMJD2E inh | Tau fibril ThT
COc1ncc2nc(-c3ccc(F)cc3)c(=O)n(-c3ccccc3)c2n1 | x | 11% | -2 | x | x | x
O=C(NCCc1ccccc1Cl)c1ccc2c(=O)n(-c3ccccc3)c(=O)[nH]c2c1 | -11% | x | x | -12% | x | -8%
COc1ccc(Oc2c(-c3ccc(O)cc3O)n[nH]c2C)cc1 | u | 14% | 5 | 12% | -14% | -3%
Nc1c(C(=O)Nc2ccccc2)c2nc3ccccc3nc2n1-c1ccc(O)cc1 | 14µM*[quencher] | 9% | 2 | u | u | u
COc1cccc(CNCCSc2nnnn2C)c1OCc1ccc(Cl)cc1Cl | -16% | x | x | 3% | x | -12%
COc1ccc(/C=N/Nc2nnc(Cc3ccc(OC)c(OC)c3)c(=O)[nH]2)cc1OC | 7% | 50µM* | 0 | 4% | 0% | 14%
O=C(/C=C/c1c(Cl)cccc1Cl)N1CCOCC1 | x | 3% | 0 | x | x | x
CCSc1ncnc2c1sc1nc(-c3ccco3)c3c(c12)CC(C)(C)OC3 | 1% | -33% | 0 | -6% | -19% | -8%
CCOc1ccc(NC(=O)Cn2c(=O)c(CNc3ccc(CC)cc3)cc3cc4c(cc32)OCO4)cc1 | u | x | x | 15% | x | 10%
O=C(Nc1cc(S(=O)(=O)N2CCOCC2)ccc1O)c1ccco1 | 3% | 56µM* | 5 | 5% | -6% | -6%
CCN(CC)c1ccc(/C=C2\SC(=O)N(C(C)C)C2=O)o1 | u | 7.1µM* | -25 | 4% | -10% | 25µM*
CCOC(=O)c1ccc(N2C(=O)CC(Sc3nnc(C)s3)C2=O)cc1 (stereo not given) | -17% | 45µM* | 1 | 0% | -1% | u
Nc1ccccc1SCc1ccccc1Cl | -28% | 20µM* | -1 | 5% | 3% | -13%
CC(N)=Nc1ccc([N+](=O)[O-])cc1 | -1% | -2% | 2 | -2% | 0% | 3%
C/C(CCC(=O)OC[C@@H]1O[C@H](C#Cc2ccccc2)C=C[C@@H]1Oc1ccc(C)cc1)=N/O[C@@H](C)CN1CCCc2nc(C)c(C)cc21 | -10%[11.6 µM] | -11% | 3 | 0%[11.6 µM] | x | -12%[11.5 µM]
O=C1/C(=C/C=C/c2ccco2)SC(=S)N1NS(=O)(=O)c1ccccc1 | u | 13µM* | -5 | 16µM* | 16µM* | x
COc1ccc(NC(=O)c2cc(S(=O)(=O)N3CCCCCC3)cn2C)cc1Cl | -9% | x | x | -14% | x | 11%
COc1cc([C@@H]2c3cc4c(cc3C(OC3OC5COC(C)OC5C(O)C3O)C3COC(=O)[C@@H]32)OCO4)cc(OC)c1O (stereo not given in full) | -4% | 10% | 3 | -4% | 7% | -6%
CC(=O)c1ccc(NC(=S)Nc2ccc3cn[nH]c3c2)cc1 | u | 32µM* | -5 | u | u | 16µM*
O=C(NCc1ccc(F)cc1)c1cnc(N2CCCCC2)c2ccccc12 | -19% | x | x | -7% | x | -11%
O=C1OC(Nc2ccc3c(c2)OCO3)c2ccccc21 (stereo not given) | u | 56µM* | -3 | u | u | 13µM*
CC1=CC2C(=O)c3cccc(O)c3C(=O)C2C(O)=C1 (stereo not given) | u | u | -6 | -10% | -13% | u
O=C(NCC1CCN(c2ccc(S(=O)(=O)N3CCOCC3)cc2)CC1)c1ccc(Cl)cc1 | -29% | -5% | 0 | 1% | u | -16%
COc1ccc(N2C(=O)CC(Sc3nnnn3-c3ccc(F)cc3)C2=O)cc1 (stereo not given) | -14% | 16µM* | 4 | -5% | -1% | u
CCCCCCOC(=O)Sc1nc2ccccc2o1 | -14% | 45µM* | 3 | -5% | -9% | u
SMILES | Tau fluor cs | Sfp PPTase inh | FBPA coupling cs | Tau fibril FP | JMJD2E inh | Tau fibril ThT
COC(=O)CN1C(=O)[C@@H]2[C@H](C1=O)[C@@H]1CC(C(=O)OC)=C[C@@H](C(=O)OC)C3C1=C(C(=O)[C@@]3(C)NC(=O)c1ccccc1)[C@@H]2C (stereo not given in full) | x | -1% | 5 | x | x | x
CCN(CC)c1ccc(NC(=O)COCc2cc(-c3ccc4c(c3)OCO4)on2)c(C)c1 | u | x | x | 10% | x | 2.8µM*
O=C(Cn1c(=O)n(Cc2ccc(C(=O)NCc3ccccc3Cl)cc2)c(=O)c2ccccc21)Nc1ccc(F)cc1 | -18% | x | x | u | x | 7%
Cc1ccc(/C=N/n2c(COc3ccccc3)n[nH]c2=S)cc1 | x | u | 6 | x | x | x
Cc1cc(C)cc(NC(=O)NCCn2nnc3cc(S(=O)(=O)N(C)C)ccc32)c1 | -14% | x | x | -5% | x | -4%
CCOc1cc(/C=C/c2ccc3cccc([N+](=O)[O-])c3n2)ccc1O | u | 0% | 1 | 8% | 2% | 14µM*
Cc1nn(-c2ccccc2)c(C)c1/C=N/N1CCN(c2ccccn2)CC1 | -21% | 79µM* | 1 | 4% | -2% | u
COCCNC(=O)CCn1c(=O)c2cc(OC)c(OC)cc2n(CC(=O)Nc2ccc(Cl)cc2F)c1=O | -11% | x | x | 2% | x | -2%
Cc1ccc(NC(=S)Nc2ccccn2)cc1C | -18% | -4% | 1 | -2% | -1% | -14%
NC(N)=Nc1cc2ccccc2c2ccccc12 | -26% | 8% | -34* | -13% | -30% | u
COc1ccc(/C(N)=N/OC(=O)c2ccco2)cc1 | 3% | 0% | -1 | -7% | -2% | -3%
Cc1cccc(NC(=O)NCc2ccc3c(c2)cc(C)n3C)c1 | -14% | 50µM* | -22 | 6% | -7% | 0%
COc1cc2nc(N3CCN(C(=O)[C@H]4CCCO4)CC3)nc(N)c2cc1OC | -10% | -1% | -1 | -2% | u | -14%
CC(C)(C)C(=O)C(Cl)C(=O)Nc1ccccc1 (stereo not given) | -12% | 45µM* | 6 | u | 5% | 7.1µM*
COc1ccc(-c2cc(C(=O)Nc3sc4c(c3C#N)CCCC4)c3ccccc3n2)cc1 | -2% | 9% | 2 | -7% | u | 1%
Cc1cccc(C2(c3cccc(C)c3)CC2C(=O)Nc2ccc([N+](=O)[O-])cc2O)c1 (stereo not given) | 10µM*[quencher] | 11% | -19 | u | -29% | u
Cc1ccc(OC(=O)c2ccc(N3CCOCC3)c([N+](=O)[O-])c2)cc1 | u | -12% | 0 | -1% | -6% | 10µM*
Cc1ccc(/C=N/NC(=O)Cc2c[nH]c3ccccc23)c(C)c1 | u | -18% | -1 | 11% | 1% | u
CC(C)CO/N=C1/C[C@@H](O)[C@@H](O)[C@@H]2[C@@H]3C(=O)N(Cc4ccc5c(c4)OCO5)C(=O)[C@H]3CC[C@H]12 | -11%[11.6 µM] | 13% | 2 | 2%[11.6 µM] | x | -11%[11.5 µM]
O=C1NC(c2ccccn2)Nc2sc3c(c21)CCC3 (stereo not given) | -26% | 32µM* | -16 | u | u | 20µM*
COc1ccc(C2c3[nH]c4ccccc4c3CCN2Cc2cccn2-c2ncccn2)cc1C (stereo not given) | u | 56µM* | -1 | -1% | -1% | u
Cc1cc(C)c(NC(=O)Cn2c(=O)c3cccn3c3ccccc32)c(C)c1 | u | -27% | x | 7.9µM* | x | u
CNC(=O)C(=O)Nc1c(O)c2ccccc2[nH]c1=O | 7% | 22µM* | 1 | -3% | -27% | x
